Results on 24 compounds are retold here after PubChem BioAssay (Tox21).

SMILES strings stand for the structures. Values without a mark were called inactive. Inconclusive results are not listed. Calls of active or inactive are those of the source. Unless noted, the call rests on the fitted dose curve; in most records, active means well fitted curve in the direction sought with a large enough effect in the repeat runs; inconclusive means weak or mixed curves; inactive means flat fitted curve, though single readings scatter.

The nature of test [1]: qHTS assay to test for compound auto fluorescence at 535 nm (green) in HEK293 cells (AID 720680).
The nature of test [2]: qHTS assay to test for compound auto fluorescence at 460 nm (blue) in HEK293 cell free culture (AID 720681). A digest of the protocol:
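Blue fluorescence (Ex 405/Em 460 nm, triamterene-equivalent) was read immediately after pin transfer of compound or DMSO into medium (DMEM, 10% FBS) without cells.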

A short description of test [3]: qHTS assay to test for compound auto fluorescence at 535 nm (green) in HEK293 cell free culture (AID 720682). A digest of the protocol:
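Measurement is a direct plate read of green fluorescence (485 nm in, 535 nm out) after compound addition to serum-supplemented DMEM lacking cells, with fluorescein used to express intensities.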
For orientation: In qHTS, concentration-response curves come from the screen itself.

Test [4] in a line: qHTS assay to test for compound auto fluorescence at 590 nm (red) in HEK293 cell free culture (AID 720683). A digest of the protocol:
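Red-channel autofluorescence of compounds in culture medium (DMEM, 10% FBS), no cells, measured at 540/590 nm. Rose Bengal sodium is the reference fluorophore for equivalence.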

Test [5] is described as follows: qHTS assay to test for compound auto fluorescence at 590 nm (red) in HepG2 cell free culture (AID 720684). Summed up:
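Plate contents were MEM with 10% FBS plus test compound or DMSO, no cells. Fluorescence was recorded with 540 nm excitation and 590 nm emission.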

Test [6] is described as follows: qHTS assay to test for compound auto fluorescence at 460 nm (blue) in HepG2 cell free culture (AID 720685). A digest of the protocol: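 Compound (23 nL) or DMSO pinned into cell-free MEM with 10% FBS; blue fluorescence read at 405/460 nm excitation/emission, expressed as auto-fluorescence equivalency to triamterene.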
A short description of test [7]: qHTS assay to test for compound auto fluorescence at 535 nm (green) in HepG2 cell free culture (AID 720686).
The nature of test [8]: qHTS assay to test for compound auto fluorescence at 460 nm (blue) in HepG2 cells (AID 720687). Summed up: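 Blue-channel autofluorescence (Ex/Em 405/460 nm, triamterene-equivalent) was measured after 1 hr compound exposure at 37 C, 5% CO2. Cells were HepG2, plated overnight at 37 C in MEM plus 10% FBS.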
The target of test [9] is Glucocorticoid receptor (Homo sapiens) (UniProt P04150). Nature of the test: qHTS assay to identify small molecule antagonists of the glucocorticoid receptor (GR) signaling pathway (AID 720692; active means well fitted inhibition curve with a large enough effect in the signal ratio in the repeat runs, not every such curve was filed as active; the % refers to the signal ratio; further: potency means the concentration at half of the fitted maximal effect). A digest of the protocol: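 GR-bla HeLa cells carrying a GRE-driven beta-lactamase reporter received compound after 4 h plating, then dexamethasone (5 nM final). After 18 h at 37C, the FRET substrate was loaded for 2 h at room temperature and fluorescence read.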
Glucocorticoid receptor (Homo sapiens), sequence (P04150 whole entry, looked up): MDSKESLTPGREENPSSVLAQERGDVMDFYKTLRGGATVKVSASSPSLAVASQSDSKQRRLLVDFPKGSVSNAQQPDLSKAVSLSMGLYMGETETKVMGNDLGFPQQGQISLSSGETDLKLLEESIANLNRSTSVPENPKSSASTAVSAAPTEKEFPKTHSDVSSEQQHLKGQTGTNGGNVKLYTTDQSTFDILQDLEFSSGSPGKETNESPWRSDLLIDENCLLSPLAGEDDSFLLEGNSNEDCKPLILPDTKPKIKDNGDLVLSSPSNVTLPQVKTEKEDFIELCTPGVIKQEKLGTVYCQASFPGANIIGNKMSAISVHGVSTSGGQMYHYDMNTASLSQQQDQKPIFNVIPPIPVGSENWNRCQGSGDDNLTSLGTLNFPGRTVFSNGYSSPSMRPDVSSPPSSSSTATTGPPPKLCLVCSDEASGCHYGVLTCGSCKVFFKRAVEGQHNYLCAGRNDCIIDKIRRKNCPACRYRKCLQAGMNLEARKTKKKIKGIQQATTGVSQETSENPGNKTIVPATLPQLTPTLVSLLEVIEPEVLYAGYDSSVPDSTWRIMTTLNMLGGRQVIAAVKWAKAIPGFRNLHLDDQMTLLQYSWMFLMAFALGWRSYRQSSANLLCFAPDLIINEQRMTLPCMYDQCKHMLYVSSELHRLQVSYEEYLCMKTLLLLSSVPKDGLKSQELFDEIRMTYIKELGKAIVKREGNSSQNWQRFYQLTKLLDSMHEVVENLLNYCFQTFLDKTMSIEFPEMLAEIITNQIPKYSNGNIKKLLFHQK

The target is the same in test [10]. The test can be described thus: qHTS assay to identify small molecule agonists of the glucocorticoid receptor (GR) signaling pathway (AID 720691; active means well fitted activation curve with a large enough effect in the signal ratio in the repeat runs, not every such curve was filed as active; the % refers to the signal ratio). To be noted: GR-bla HeLa, beta-lactamase reporter ratio, 18 h; activation: at 62.4 µM (top of the series) unless noted. Summed up:
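GR-bla HeLa cells carrying a GRE-driven beta-lactamase reporter, exposed to compounds for 18 h at 37 C. Reporter activation read as fluorescence after 2 h with LiveBLAzer B/G FRET substrate at room temperature.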
On the % scale 0 is the no-effect control and ±100 the full control effect.

In the case of `Nc1c(CC(=O)O)cccc1C(=O)c1ccc(Br)cc1`, the compound was classed as inactive in [1], in test [2], in test [3] and in test [6]. The Potency entry in test [4], in test [5] and in test [7] was “inactive” in each case.

Take `O=C(CS)Nc1ccccc1`: the compound was called inactive in [1], in [2], in test [3], in [6] and in test [8]. The Potency result in test [4], in test [5] and in test [7] was “inactive” in each case.

With `CN(C)c1ccc(C(c2ccccc2)c2ccc(N(C)C)cc2)cc1`, the outcome in [1], in test [2], in test [3], in test [6] and in test [8] was inactive. Also, the Potency entry in test [4], in [5] and in test [7] was “inactive” each time.

With `CCOC(=O)NCCOc1ccc(Oc2ccccc2)cc1`, the compound was classed as inactive in test [1], in test [2], in [3], in test [6] and in test [8]. The Potency entry in test [4], in [5] and in test [7] was “inactive” in each case.

Turning to `C#Cc1cccc(Nc2ncnc3cc(OCCOC)c(OCCOC)cc23)c1`, the compound was called inactive in [1], in test [2], in test [3], in [6] and in test [8]. For the same compound, the Potency result in test [4], in test [5] and in [7] was “inactive” throughout.

As for `CNCCCN1c2ccccc2CCc2ccccc21`, the fluorescence, % of fluorescein in test [1] is -0.0036% [at 18.6 µM]. Besides, the fluorescence, % of fluorescent control in test [2] is 0.0048% [at 18.6 µM]; in test [4] it was 0.0052% [at 18.6 µM]; in [6], 0.0158% [at 18.6 µM]; in [8] it was 0.0417% [at 18.6 µM]. Moreover, the activity change in [3] was 0.0761% [at 18.6 µM]. Besides, the fluorescence, % of Rose Bengal in test [5] was 0.569% [at 18.6 µM]. The fluorescence, % of fluorescein control in test [7] is -0.0226% [at 18.6 µM].

Regarding `Cc1ccccc1S(=O)(=O)O`, the result in test [1], in test [2], in [3], in test [6] and in test [8] was inactive. Besides, the Potency entry in [4], in test [5] and in test [7] was “inactive” in each case.

For `CCNc1cc(O)ccc1C`, the outcome in test [1], in test [2], in [3], in test [6] and in [8] was inactive. The Potency result in [4], in test [5] and in test [7] was “inactive” throughout.

On to `NCc1ccccc1Sc1ccccc1CO`, for which the compound was classed as inactive in test [1], in test [2], in test [3], in test [6] and in test [8]. Also, the Potency result in [4], in [5] and in test [7] was “inactive” throughout.

For the compound `O=C1[C@H]2CCCC[C@H]2C(=O)N1CCCCN1CCN(c2nsc3ccccc23)CC1`, the result in test [1], in [2], in test [3], in test [6] and in test [8] was inactive. Also, the Potency entry in test [4], in test [5] and in test [7] was “inactive” each time.

Take `S=C([S-])NCCNC(=S)[S-].[Mn+2]`: the outcome in [1], in test [2], in [3], in test [6] and in test [8] was inactive. Besides, the Potency entry in [4], in test [5] and in [7] was “inactive” throughout.

`CCCCCCCCO[C@@H]1O[C@H](CO)[C@@H](O)[C@H](O)[C@H]1O`: the call in [1], in test [2], in test [3] and in test [6] was inactive. The Potency result in [4], in test [5], in test [7] and in test [9] was “inactive” in each case.

`COc1cc(Cl)c(OC)cc1N`: the outcome in test [1], in test [2], in [3], in test [6] and in [8] was inactive. Further, the Potency entry in test [4], in test [5], in [10] and in [9] was “inactive” throughout.

For the compound `Nc1ccc(N)c2c1C(=O)c1ccccc1C2=O`, the call in [1], in [2], in [3], in test [6] and in [8] was inactive. For the same compound, the Potency result in test [4], in test [5] and in test [10] was “inactive” throughout.

Regarding `CCCCC(CC)COC(=O)COc1ccc(Cl)cc1Cl` (stereo not drawn), the compound was classed as inactive in test [1], in test [2], in test [3] and in [6]. The Potency result in test [4], in test [5], in test [7], in test [10] and in [9] was “inactive” throughout.

Turning to `NCC(=O)CCC(=O)O`, the compound was classed as inactive in test [1], in test [2], in [3] and in test [6]. The Potency result in [4], in [5], in test [7], in [10] and in test [9] was “inactive” throughout.

With `COCC(C)OC(C)=O` (stereo not drawn), the compound was called inactive in test [1], in test [2], in test [3] and in test [6]. In addition, the Potency entry in test [4], in [5], in [7] and in test [9] was “inactive” each time.

For the compound `CCC(C)c1cc(C(C)(C)C)c(O)c(C(C)(C)C)c1` (stereo not drawn), the call in test [1], in test [2], in test [3], in test [6] and in test [8] was inactive. Besides, the Potency result in [4], in test [5], in test [7] and in test [9] was “inactive” throughout.

On to `C=CCOc1ccccc1OCC(O)CNC(C)C` (stereo not drawn), for which, in [1], the fluorescence, % of fluorescein is -0.0095% [at 18.6 µM]. The figures for the fluorescence, % of fluorescent control in [2], in test [4] and in test [6] were 0.179% [at 18.6 µM], 0.179% [at 18.6 µM] and -0.0059% [at 18.6 µM], respectively. For the same compound, the activity change in [3] is -0.0456% [at 18.6 µM]. In [5], the fluorescence, % of Rose Bengal is 0.264% [at 18.6 µM]. Moreover, the fluorescence, % of fluorescein control in [7] is 0.0052% [at 18.6 µM]. Further, the Potency entry in test [9] is “inactive”.

Consider `CC(C)OC(=O)C(C)N(C(=O)c1ccccc1)c1ccc(F)c(Cl)c1` (stereo not drawn), for which the outcome in test [1], in [2], in test [3], in test [6] and in [8] was inactive. Further, the Potency result in test [4], in [5] and in test [7] was “inactive” each time. Besides, the Potency in [9] was 43.6 µM (active).

As to `OCc1cc(C(O)CNCCCCCCOCCCCc2ccccc2)ccc1O` (stereo not drawn), the compound was called inactive in test [1], in test [2], in [3], in test [6] and in test [8]. Further, the Potency entry in [4], in [5], in [10] and in test [9] was “inactive” each time.

In the case of `Cc1c(N)cccc1[N+](=O)[O-]`, the compound was called inactive in test [1], in [2], in [3], in [6] and in [8]. In addition, the Potency result in test [4], in test [5], in test [7] and in test [9] was “inactive” in each case.

With `C=C(C)C(=O)OCCO`, the compound was classed as inactive in [1], in [2], in test [3], in test [6] and in test [8]. For the same compound, the Potency result in [4], in [5] and in test [10] was “inactive” throughout.

Consider `O=C(O)CNCC(=O)O`, for which the fluorescence, % of fluorescein in test [1] is -0.0204% [at 3.72 µM]. The fluorescence, % of fluorescent control in test [2] is -0.259% [at 3.72 µM]; in [4], -0.223% [at 3.72 µM]; in test [6], -0.156% [at 3.72 µM]; in [8] it was -0.0767% [at 3.72 µM]. The activity change in [3] is -0.144% [at 3.72 µM]. In addition, in test [5], the fluorescence, % of Rose Bengal was -0.109% [at 3.72 µM]. In addition, in [10], the activation was -1.96% [at 6.9 µM].
